p53ts 32C tox = cytotoxicity in p53ts cells at permissive temperature. actives 0.93% (n = 130,000). H1299-p53A138V at 32C, ATP luminescence viability, 24 h. Potency, µM (series often up to 46.1 µM), for the others: at the highest dose activity change, negative = cytotoxicity, actives largely listed as cytotoxic;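 note: potency is the fitted concentration of half-maximal effect; 0% = DMSO and -100% = full killing by reference compound; nearly all actives have a fitted effect of over 55% in size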
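ATP-content luminescence (ATPlite) read-out after 24 h compound exposure at 32C in H1299-p53A138V cells (600/well). Tested up to 46 uM. Normalized to DMSO (0%) and 100 uM tamoxifen (100% killing); Hill-fit AC50.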
Peg3 imprint = genomic imprint erasure induction | mouse ES Peg3-LacZ reporter, beta-gal luminescence, 40 h | Potency, µM (highest dose often 60.7 µM), for inactives: at the top dose activity change, positive = activation, usual class: activators | actives 0.02% (n = 110,000) | AID 1948; note: potency is the fitted concentration of half-maximal effect
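Gelatin-coated wells received 300 freshly trypsinized female ES cells with a Peg3LacZ-Neo reporter on the maternal allele, then incubated 40 hours at 37C. BetaGlo was added for 5 minutes at room temperature before a single luminescence read.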
Epigenetic mod = epigenetic modulators derepressing GFP locus in mouse cells; mouse C127i GFP locus derepression, cytometry, 30 h; Potency, µM (highest dose often 46.1 µM), inactives show top-dose GFP derepression (activation); actives 0.09% (n = 68,000); AID 597; note: % of control where 0% means no effect
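Murine C127i mammary cells carrying a silenced, stably integrated CMV-driven GFP reporter were treated with compound for 30 hours at 37 C. After PBS washes, GFP-positive cells were counted by laser-scanning microplate cytometry.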
UbGFP stabilizer = inhibits proteasome, raising ubiquitin-GFP reporter fluorescence. Ubiquitin-GFP reporter cells, proteasome inhibition, GFP fluorescence; response scale: untreated = 0%, 10 µM MG-132 = 100%. Potency, µM (highest dose often 45.9 µM), for the others: top-dose activation (GFP accumulation), actives largely listed as activators. 67,000 tested, under 10 active; active = well fitted activation curve with a large enough effect, not every such curve was filed as active; inconclusive = small, poorly fitted or top-dose-only effect, or another doubt; inactive = no such curve, though single readings can be large or run the other way; note: potency is the fitted concentration of half-maximal effect
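U2OS Ub(G76V)-GFP reporter; O/N plating, 0.5% FBS; cpd 46 uM–2.9 nM, 4 h, 37 °C; GFP+ cell count, 488/515 nm; norm. to basal vs 10 uM MG-132; CRC fit.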
p53ts 39C tox = p53ts cell cytotoxicity, nonpermissive temperature. actives 1.5% (n = 130,000). Potency, µM (highest dose often 46.1 µM), inactives show at the highest dose activity change, negative = cell killing, most hits filed as cytotoxic. H1299-p53A138V viability at 39C, ATP luminescence, 24 h; note: potency is the fitted concentration of half-maximal effect; % is set by controls: 0 for no effect and ±100 for the full control effect; nearly all actives have a fitted effect of over 55% in size
HBB splicing = hemoglobin beta splicing modulation | HBB splicing reporter cell assay, activation; EGFP reporter with mutant IVS2-654 intron; response scale: normalised to 500 nM splice-correcting PNA | Potency, µM (top dose mostly 46.1 µM), inactives show at the highest dose activation, hits mostly activators | actives 0.06% (n = 65,000) | AID 925; note: potency is the fitted concentration of half-maximal effect; 0% is about no effect
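HeLa cells stably expressing EGFP interrupted by mutant beta-globin intron 2 (IVS2-654), 500/well in 2% FCS. Treated with compound for 2 days at 37C. Splicing correction scored as total well GFP intensity (488 nm excitation, 500-520 nm emission); 500 nM antisense PNA served as control.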
* marks the source's active call; other numbers are inactive results; ? = inconclusive; · = not tested or not shown; [ ] = another dose, or the depositor's remark. In the library only some 1.6% were active in any assay of this set; here they are far more common. Unless noted, calls come from the whole dose curve; as a rule, active = well fitted curve in the direction sought with a large enough effect; inconclusive = small, poorly fitted or top-dose-only effect, or another doubt; inactive = no such curve, though single readings can be large; an effect the other way counts as inactive or inconclusive.

SMILES	p53ts 32C tox	Peg3 imprint	Epigenetic mod	UbGFP stabilizer	p53ts 39C tox	HBB splicing
CN(C)c1ncc(C(=O)NCc2ccccc2Cl)cn1	7%	-7%[10.9 µM]	·	·	-7%	·
CSc1ccc(CCNC(=O)CCc2c(C)nc3c(c(C)nn3-c3ccc(C)c(C)c3)c2C)cc1	-2%	2%[10.9 µM]	·	·	-1%	·
Cc1ccc(NC(=O)CSCC(N)=O)cc1C	5%	-37%	16µM*	-3%	14%	9%
CC(C)c1ccc(NC(=O)C2CCCN(S(=O)(=O)c3ccc4[nH]c(=O)ccc4c3)C2)cc1 (stereo unspecified)	?	-10%[10.9 µM]	·	·	10µM*	·
Fc1ccc(Cc2cn3cc(-c4ccccc4)nc3s2)cc1	3.2µM*	-20%[10.9 µM]	·	·	2.5µM*	·
CCN(CC)C(=O)c1ccc2c(c1)N(Cc1c(F)cccc1Cl)C(=O)c1ccccc1S2	56%	-4%[10.9 µM]	·	·	12%	·
CCOc1ccc(-c2cc(C(=O)NCc3ccccc3)c3c(-c4ccc(CC)cc4)[nH]nc3n2)cc1	1%	5%[10.9 µM]	·	·	0%	·
COc1ccc(Cl)cc1NC(=O)c1cc2ccccn2n1	-6%	-4%[10.9 µM]	·	·	-4%	·
Cc1ccccc1CNC(=O)Cn1nc(C)c2nn(-c3ccc(Cl)cc3)c(C)c2c1=O	-4%	-5%[10.9 µM]	·	·	-8%	·
CCSc1ccccc1C(=O)Nc1ccc(-c2nc3ccccc3s2)c(O)c1	-23%	-8%[10.9 µM]	·	·	-7%	·
c1ccc(N2CCN(c3nc4cc5c(cc4s3)OCCO5)CC2)cc1	-23%	0%	1%	-1%	-17%	-2%
COC(=O)[C@@]1(C)C[C@@H]1[C@@H](NC(=O)[C@@]1(C)C[C@@H]1[C@@H](NC(=O)[C@@]1(C)C[C@@H]1[C@@H](NC(=O)[C@@]1(C)C[C@@H]1[C@@H](NC(=O)OCc1ccccc1)c1ccccc1)c1ccccc1)c1ccccc1)c1ccccc1	5%	3%	·	·	-9%	0%
CCOC(=O)c1sc(NC(=O)c2ccc(C)o2)nc1C	7.9µM*	-86%	0%	-7%	7.9µM*	-1%
Cc1cccc(NC(=O)NCCn2c(=O)oc3ccc(C)cc32)c1	-2%	7%[10.9 µM]	·	·	-6%	·
CSc1nnc(NC(=O)c2cc(=O)c3cc(C)c(C)cc3o2)s1	-8%	3%[10.9 µM]	·	·	-19%	·
O=C(Nc1cccc(C(F)(F)F)c1)N1CC2CCCN2c2ccccc21 (stereo unspecified)	14%	-9%[10.9 µM]	·	·	8%	·
O=C(Nc1ccc2c(c1)OCO2)c1noc2c1CCCCC2	16µM*	-75%	0%	-3%	16µM*	0%
CC(C)(C)NC(=O)NC(=O)COc1ccccc1C#N	13µM*	-69%	6%	0%	13µM*	0%[57.5 µM]
CCc1nc(SCc2cc(=O)c3cc(F)ccc3[nH]2)n[nH]1	4%	13%[10.9 µM]	·	·	-1%	·
CC(C)C(NS(=O)(=O)c1ccc2c(c1)oc(=O)n2C)C(=O)NCCc1ccccc1 (stereo unspecified)	10%	-6%[10.9 µM]	·	·	-2%	·
CCc1ccc(Sc2cc(C(=O)NCCCN3CCCC(C)C3)c3ccccc3n2)cc1 (stereo unspecified)	?	-11%[10.9 µM]	·	·	?	·
Cc1c(Cl)cccc1Nc1nn2c(=O)c3ccc(C(=O)N(C)Cc4ccccc4)cc3nc2s1	-9%	9%[10.9 µM]	·	·	-26%	·
Cc1c(Cl)cccc1-c1ccc(/C=C(\C#N)c2nc3ccccc3[nH]2)o1	?	-12%[10.9 µM]	·	·	13µM*	·
O=C1C=C(NCCO)C(=O)c2cnccc21	3.2µM*	-72%	·	·	4µM*	-1%
CN(C)/C=C1/Sc2ccccc2C1=O	-2%	·	·	·	6%	·
SMILES	p53ts 32C tox	Peg3 imprint	Epigenetic mod	UbGFP stabilizer	p53ts 39C tox	HBB splicing
CC(C)(C)c1cc(O)c(C(C)(C)C)cc1O	-18%	-10%	1%	-2%	3%	·
COc1ccc(-c2nnc(Nc3nc4c(OC)cccc4s3)o2)c(OC)c1	?	-31%	?	-1%	10µM*	-1%
COc1ccc(NC(=O)C2CCCN(c3nnc(C)c4c(C)n(-c5ccccc5)nc34)C2)cc1Cl (stereo unspecified)	?	-15%[10.9 µM]	·	·	10µM*	·
Cc1ccc(C(=O)Nc2nnc(S(=O)(=O)N(C)Cc3ccco3)s2)cc1	-6%	-23%[10.9 µM]	·	·	-24%	·
O=C(N/N=C/C=C\c1ccccc1[N+](=O)[O-])c1cc(-c2ccc3ccccc3c2)n[nH]1	-7%	·	·	·	-6%	·
Cc1cccc(N2CCN(C(=O)Cn3c(C)c4cnn(-c5ccccc5)c(=O)c4c3C)CC2)c1C	-4%	-9%[10.9 µM]	·	·	-7%	·
CCCCN(CC)CCNC(=O)c1cc2c(-c3ccc(Cl)cc3)nn(C)c2s1	1%	-5%[10.9 µM]	·	·	16µM*	·
Cc1cc(C)cc(OCCCn2c(CCNC(=O)C3CCCCC3)nc3ccccc32)c1	-8%	-15%[10.9 µM]	·	·	?	·
CCc1ccc(OCC(=O)Nc2ncn[nH]2)c(Br)c1	1.6µM*	-22%[10.9 µM]	·	·	1.6µM*	·
Cc1ccnc(NC(c2cc(C)ccc2O)c2ccc3cccnc3c2O)c1 (stereo unspecified)	?	-14%[10.9 µM]	·	·	13µM*	·
c1csc(CNc2ccnc(-c3ccc4c(c3)OCO4)n2)c1	13µM*	-14%	-3%[9.22 µM]	5%	10µM*	-1%
Cc1cn2c(=O)cc(COC(=O)c3cccc(NC(=O)COc4ccccc4Cl)c3)nc2s1	-8%	-11%[10.9 µM]	·	·	-21%	·
Cc1cc(C)nc(N(C#N)CC(=O)N2CCC(C(N)=O)CC2)n1	4µM*	-62%	0%	-3%	8%	-1%
CCN1c2ccccc2-c2nc(SCC(=O)Nc3cc(OC)cc(OC)c3)ncc2S1(=O)=O	1%	-7%[10.9 µM]	·	·	-1%	·
COc1ccc(C2=CC(c3cc(Br)ccc3F)n3c(nc4ccccc43)N2)cc1 (stereo unspecified)	16µM*	-17%[10.9 µM]	·	·	10µM*	·
CC(=O)c1cccc(NC(=O)c2nc3ccccc3n(C)c2=O)c1	2.2µM*	-45%[10.9 µM]	·	·	1.6µM*	·
CCc1nn2cc(-c3ccccc3)nc2s1	10µM*	-91%	-2%	-1%	16µM*	1%
COc1ccc(S(=O)(=O)NCc2cccn2Cc2cccc(C)c2)cc1OC	4%	-8%[10.9 µM]	·	·	-24%	·
COc1ccc(-c2noc(-c3ccc(NCCc4ccccc4)c([N+](=O)[O-])c3)n2)cc1OC	-13%	-7%[10.9 µM]	·	·	-5%	·
CCc1ccc(NS(=O)(=O)c2ccc3[nH]c4c(c3c2)CCCCCC4)cc1	11%	-14%[10.9 µM]	·	·	20µM*	·
Cc1c(Cl)cccc1Nc1nn2c(=O)c3ccc(C(=O)NCCc4ccccc4)cc3nc2s1	?	-33%[10.9 µM]	·	·	?	·
CCCc1oc2ccc(NS(=O)(=O)c3ccc(OC)cc3)cc2c1C(=O)OCC	-2%	-23%[10.9 µM]	·	·	?	·
NS(=O)(=O)c1ccc(N=Nc2nc3[nH]cnc(=S)c3[nH]2)cc1	-29%[9.22 µM]	5%[10.9 µM]	-3%[9.22 µM]	0%[9.17 µM]	-22%[9.22 µM]	4µM*

Source: PubChem BioAssay
